Calls of active or inactive are those of the source.
Columns and labels:
[1] = system: Plasmodium falciparum Sir2 (PF13_0152, Sir2A); experiment: pfSir2 binders on small-molecule microarrays, primary screen, biochemical, small-molecule microarray, 635 nm fluorescence (AID 1098); settings: small-molecule microarray binding, fluorescence 635 nm; higher = more signal;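 further: score merges spot fluorescence intensity with its signal-to-noise ratio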
[2] = small-molecule microarray binders of probe aDKK1, primary screen, biochemical, biotinylated probe, 635/667 nm fluorescence (AID 1099); settings: higher = more signal;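 further: score merges 667nm spot fluorescence with signal to noise across triplicate slides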
[3] = small-molecule microarray binders of probe aCHRDL2, primary screen, biochemical, biotinylated probe, 635/667 nm fluorescence (AID 1100); settings: higher = more signal
[4] = splicing luciferase reporter signal modulators, primary screen, spliceosome inhibition project, cell-based, HEK293, splice +/- reporter (AID 1101); settings: luminescence, 24 h, higher = more signal, called active from +8 up or from −8 down;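 further: HEK293 cells carrying a splicing-competent luciferase reporter gene; test concentration not given here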
[5] = target: Fibroblast growth factor 10 (Homo sapiens) (UniProt O15520); experiment: FGF10 binders on small-molecule microarrays, primary screen, biochemical, small-molecule microarray, 635 nm fluorescence (AID 1102); settings: FGF10 binding, fluorescence 635 nm, higher = more signal
Fibroblast growth factor 10 (Homo sapiens), sequence (O15520 whole entry, looked up): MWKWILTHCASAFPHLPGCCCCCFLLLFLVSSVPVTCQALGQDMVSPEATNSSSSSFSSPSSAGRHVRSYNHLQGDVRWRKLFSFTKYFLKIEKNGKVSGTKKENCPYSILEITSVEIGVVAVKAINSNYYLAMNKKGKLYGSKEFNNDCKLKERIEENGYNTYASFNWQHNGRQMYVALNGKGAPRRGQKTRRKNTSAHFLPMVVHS

[6] = system: glycogen synthase kinase-3 (GSK3A per assay name; protocol says GSK3B); experiment: GSK3 binders on small-molecule microarrays, primary screen, biochemical, small-molecule microarray, 635 nm fluorescence, GSK3A (AID 1103); settings: small-molecule microarray binding, fluorescence 635 nm; higher = more signal; further: the record names both GSK3A and GSK3B
[7] = target: Epidermal growth factor receptor (Homo sapiens) (UniProt P00533); experiment: EGFR binders on small-molecule microarrays, primary screen, biochemical, small-molecule microarray, 635 nm fluorescence (AID 1104); settings: EGFR binding, higher = more signal;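 further: score merges 667 nm emission intensity with spot signal to noise over triplicate slides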
Epidermal growth factor receptor (Homo sapiens), sequence (P00533 whole entry, looked up): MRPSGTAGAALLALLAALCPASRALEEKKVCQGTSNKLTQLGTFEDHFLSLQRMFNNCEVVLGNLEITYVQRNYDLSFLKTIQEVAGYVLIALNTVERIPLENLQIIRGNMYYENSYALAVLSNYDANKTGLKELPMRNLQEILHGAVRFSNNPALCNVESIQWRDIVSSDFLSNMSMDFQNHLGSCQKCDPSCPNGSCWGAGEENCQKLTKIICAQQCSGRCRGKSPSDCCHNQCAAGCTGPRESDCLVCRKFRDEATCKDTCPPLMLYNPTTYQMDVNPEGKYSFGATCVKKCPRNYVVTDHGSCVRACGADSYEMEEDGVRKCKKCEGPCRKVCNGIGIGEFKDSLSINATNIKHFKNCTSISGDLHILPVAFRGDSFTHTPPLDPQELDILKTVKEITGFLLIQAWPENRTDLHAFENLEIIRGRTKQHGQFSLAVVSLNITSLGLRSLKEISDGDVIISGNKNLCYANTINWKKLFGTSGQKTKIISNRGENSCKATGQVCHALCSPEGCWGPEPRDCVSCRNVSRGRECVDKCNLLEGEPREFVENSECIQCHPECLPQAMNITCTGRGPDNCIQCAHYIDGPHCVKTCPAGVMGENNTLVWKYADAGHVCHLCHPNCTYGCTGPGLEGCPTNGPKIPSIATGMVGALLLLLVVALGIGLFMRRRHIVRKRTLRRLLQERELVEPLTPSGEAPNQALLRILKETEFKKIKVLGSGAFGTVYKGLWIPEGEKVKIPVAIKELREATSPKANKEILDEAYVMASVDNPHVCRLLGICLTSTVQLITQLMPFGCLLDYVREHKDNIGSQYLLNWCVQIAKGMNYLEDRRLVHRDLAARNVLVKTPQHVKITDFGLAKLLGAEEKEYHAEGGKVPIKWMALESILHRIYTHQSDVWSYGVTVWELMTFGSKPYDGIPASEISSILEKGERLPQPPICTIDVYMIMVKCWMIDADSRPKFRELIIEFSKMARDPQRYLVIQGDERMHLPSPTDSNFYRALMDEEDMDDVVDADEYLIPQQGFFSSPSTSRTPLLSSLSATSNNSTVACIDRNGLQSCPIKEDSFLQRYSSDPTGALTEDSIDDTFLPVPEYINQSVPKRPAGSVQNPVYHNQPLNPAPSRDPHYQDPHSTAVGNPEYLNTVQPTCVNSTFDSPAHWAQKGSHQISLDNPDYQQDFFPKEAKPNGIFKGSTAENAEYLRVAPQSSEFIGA

[8] = target: Follistatin-related protein 3 (Homo sapiens) (UniProt O95633); experiment: FSTL3 binders on small-molecule microarrays, primary screen, biochemical, small-molecule microarray, 635 nm fluorescence (AID 1105); settings: FSTL3 binding, higher = more signal;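 further: score merges emission near 667 nm and signal to noise per printed spot across three slides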
Follistatin-related protein 3 (Homo sapiens), sequence (O95633 whole entry, looked up): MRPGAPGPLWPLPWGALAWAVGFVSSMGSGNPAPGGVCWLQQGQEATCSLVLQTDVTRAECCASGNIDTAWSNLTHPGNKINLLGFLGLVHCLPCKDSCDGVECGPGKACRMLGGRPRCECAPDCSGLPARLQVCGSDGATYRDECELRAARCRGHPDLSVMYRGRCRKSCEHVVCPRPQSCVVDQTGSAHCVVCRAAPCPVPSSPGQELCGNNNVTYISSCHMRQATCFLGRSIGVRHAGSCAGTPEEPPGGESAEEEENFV

[9] = target: Dickkopf-related protein 1 (Homo sapiens) (UniProt O94907); experiment: DKK1 binders on small-molecule microarrays, primary screen, biochemical, small-molecule microarray, 635 nm fluorescence scan (AID 1106); settings: DKK1 binding, higher = more signal;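 further: score merges emission near 667 nm with signal to noise over three replicate slides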
Dickkopf-related protein 1 (Homo sapiens), sequence (O94907 whole entry, looked up): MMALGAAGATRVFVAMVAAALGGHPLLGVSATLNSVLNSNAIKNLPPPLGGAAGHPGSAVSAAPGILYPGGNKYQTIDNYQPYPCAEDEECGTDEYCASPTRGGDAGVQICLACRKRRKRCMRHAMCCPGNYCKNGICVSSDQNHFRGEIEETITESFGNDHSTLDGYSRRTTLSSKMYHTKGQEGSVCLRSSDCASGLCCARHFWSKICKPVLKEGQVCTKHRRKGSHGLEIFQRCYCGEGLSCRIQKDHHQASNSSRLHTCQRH

[10] = system: Inhibin beta A chain (activin A); experiment: INHBA (activin A) binders on microarrays, primary screen, biochemical, small-molecule microarray, 635 nm fluorescence scan (AID 1107); settings: small-molecule microarray binding, higher = more signal;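 further: mouse activin A protein probed at 4.33 µg/mL on printed slides; score merges bound-protein fluorescence near 667 nm with spot signal-to-noise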
[11] = system: Human papillomavirus type 1a protein E7 (residues 44-93); experiment: HPV1a E7 fragment binders on microarrays, primary screen, biochemical, small-molecule microarray, residues 44-93, 635 nm fluorescence (AID 1108); settings: small-molecule microarray binding, fluorescence 635 nm; higher = more signal;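 further: E7 fragment applied at 1 µg/mL in TBST for 1 h at 4 C; score combines spot fluorescence with its signal to noise ratio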
[12] = modulators of HCV replicon luciferase signal, primary screen, HCV replication inhibitor project, Huh7 cells, luciferase reporter (AID 1109); settings: 48 h, higher = more signal;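 further: huh7 hepatoma cells harbouring a luciferase neomycin HCV replicon reporter; luciferase luminescence as measure of HCV replicon replication; test concentration not given here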
[13] = target: Left-right determination factor 2 (Homo sapiens) (UniProt O00292); experiment: LEFTY2 binders on small-molecule microarrays, primary screen, biochemical, small-molecule microarray, 635 nm fluorescence scan (AID 1110); settings: LEFTY2 binding, higher = more signal
Left-right determination factor 2 (Homo sapiens), sequence (O00292 whole entry, looked up): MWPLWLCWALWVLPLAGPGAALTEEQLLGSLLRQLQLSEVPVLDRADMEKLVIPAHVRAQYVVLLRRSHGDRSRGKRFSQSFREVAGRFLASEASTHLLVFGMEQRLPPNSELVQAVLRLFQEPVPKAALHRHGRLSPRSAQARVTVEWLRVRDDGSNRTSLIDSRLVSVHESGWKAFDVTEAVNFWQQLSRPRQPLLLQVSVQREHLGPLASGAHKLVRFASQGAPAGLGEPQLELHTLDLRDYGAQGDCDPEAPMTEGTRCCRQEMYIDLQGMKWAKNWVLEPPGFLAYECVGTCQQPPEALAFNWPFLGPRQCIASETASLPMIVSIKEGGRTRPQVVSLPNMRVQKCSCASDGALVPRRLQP

[14] = target: Calmodulin-1 (Homo sapiens) (UniProt P0DP23); experiment: CALM1 binders on microarrays, EGTA buffer, profiling panel, biochemical, small-molecule microarray, Cy5-labelled CALM1 (AID 1111); settings: Cy5-CALM1 binding fluorescence, higher = more signal;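 further: labelled calmodulin applied in Tris saline Tween buffer holding calcium plus EGTA and DTT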
[15] = target: Calmodulin-1 (Homo sapiens) (UniProt P0DP23); experiment: calcium-bound CALM1 binders on microarrays, profiling panel, artefact control for SMM control-protein annotation, biochemical, small-molecule microarray, Cy5-labelled CALM1, plus calcium (AID 1112); settings: Cy5-CALM1 binding fluorescence, higher = more signal;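 further: score merges spot fluorescence with signal to noise from triplicate slides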
[16] = small-molecule microarray binders of probe aWnt5a, primary screen, biochemical, biotinylated probe, 635/667 nm fluorescence (AID 1113); settings: higher = more signal;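 further: score merges 667 nm fluorescence intensity with signal-to-noise per printed feature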
[17] = small-molecule microarray binders of probe aShh, primary screen, biochemical, biotinylated probe, 635/667 nm fluorescence (AID 1114); settings: higher = more signal;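 further: probe is biotin-labelled aShh protein from a stem cell growth factor screen; measures binding of labelled protein to compounds printed on the slide; score merges feature fluorescence at 667 nm with signal-to-noise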
[18] = small-molecule microarray binders of probe aNog, primary screen, biochemical, biotinylated probe, 635/667 nm fluorescence (AID 1115); settings: higher = more signal;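 further: probe is biotinylated aNog protein used at 0.15 µg/mL for 1 h at 4 C; z-score combines 667 nm fluorescence of each spot with its signal to noise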
[19] = target: Torsin-1A-interacting protein 1 (Homo sapiens) (UniProt Q5JTV8); experiment: LAP1 binders from COS7 cell lysate, primary screen, small-molecule microarray, 635/667 nm fluorescence (AID 1116); settings: COS7-hLAP1 lysate binding, 635 nm fluorescence, higher = more signal
Torsin-1A-interacting protein 1 (Homo sapiens), sequence (Q5JTV8 whole entry, looked up): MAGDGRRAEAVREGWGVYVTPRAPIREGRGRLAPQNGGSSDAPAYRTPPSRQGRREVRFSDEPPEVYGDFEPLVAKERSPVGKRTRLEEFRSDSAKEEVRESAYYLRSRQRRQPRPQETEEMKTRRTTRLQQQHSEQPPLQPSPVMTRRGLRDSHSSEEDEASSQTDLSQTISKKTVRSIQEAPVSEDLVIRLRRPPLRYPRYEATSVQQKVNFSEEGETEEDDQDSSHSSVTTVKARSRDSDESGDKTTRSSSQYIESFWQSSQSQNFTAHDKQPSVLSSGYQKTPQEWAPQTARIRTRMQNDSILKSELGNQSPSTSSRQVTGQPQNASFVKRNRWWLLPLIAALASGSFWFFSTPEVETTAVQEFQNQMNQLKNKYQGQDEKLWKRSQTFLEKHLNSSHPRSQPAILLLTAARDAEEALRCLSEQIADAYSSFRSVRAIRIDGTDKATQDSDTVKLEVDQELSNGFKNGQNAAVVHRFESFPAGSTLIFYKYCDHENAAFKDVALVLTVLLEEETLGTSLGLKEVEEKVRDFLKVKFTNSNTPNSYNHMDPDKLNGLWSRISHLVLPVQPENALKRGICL

[20] = target: Alpha-bungarotoxin (Bungarus multicinctus) (UniProt P60615); experiment: alpha-bungarotoxin binders on microarray, profiling panel, artefact control for SMM control protein annotation, biochemical, small-molecule microarray, Alexa647 label, 635/667 nm fluorescence (AID 1117); settings: alpha-BTX-A647 binding fluorescence, higher = more signal
Alpha-bungarotoxin (Bungarus multicinctus), sequence (P60615 whole entry, looked up): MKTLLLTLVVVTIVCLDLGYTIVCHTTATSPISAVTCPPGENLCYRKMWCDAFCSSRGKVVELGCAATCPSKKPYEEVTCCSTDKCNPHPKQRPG

SMILES | composite z-score [1] | composite z-score [2] | composite z-score [3] | z-score [4] | composite z-score [5] | composite z-score [6] | composite z-score [7] | composite z-score [8] | composite z-score [9] | composite z-score [10] | composite z-score [11] | z-score [12] | composite z-score [13] | composite z-score [14] | composite z-score [15] | composite z-score [16] | composite z-score [17] | composite z-score [18] | composite z-score [19] | composite z-score [20]
CC1CC/C=C\[C@H]2OC34C=CCN(c5ccc(Cl)cc5)C(=O)[C@H]3N(CCO)C(=O)[C@]4(C)C2C(=O)O1 (stereo not given in full) | 0.111 | -0.197 | 0.693 | 0.568 (inactive) | -0.379 | -0.15 | -0.483 | -0.646 | -1.46 | 1.27 | -1.01 | -1.35 | -1.1 | -0.795 | -0.633 | -0.124 | -0.367 | -0.342 | -0.485 | -0.445
CCOC(=O)C1=CCC(c2ccccc2)N(S(=O)(=O)CC[Si](C)(C)C)C1 (stereo not given) | -0.285 | -0.264 | -0.534 | 0.191 (inactive) | -0.887 | -0.157 | -0.458 | -0.736 | -0.214 | 1.24 | -0.312 | -0.327 | -0.262 | -0.0436 | 0.0045 | -0.208 | -0.262 | -0.338 | -0.28 | 0.115
CCOC(=O)[C@H]1CC=C2CC1C(=O)N1CCC[C@@H]1[C@@H]2O[Si](C)(C)C(C)(C)C (stereo not given in full) | -0.105 | -0.539 | -1.04 | 0.582 (inactive) | -0.997 | -1.22 | -0.265 | -1.02 | -0.177 | 0.928 | -0.404 | -3.01 | 0.377 | -1.45 | -1.61 | -0.237 | -0.297 | 0.14 | -0.523 | -1.15
CCCCC=C[C@@H](NC(=O)Oc1cccc(C(F)(F)F)c1)c1ccccc1 | 0.495 | 1.45 | 0.879 | -1.75 (inactive) | 1.09 | 0.992 | 0.185 | 0.719 | -0.432 | 1.16 | 1.18 | -1.07 | -0.143 | 1.85 | 1.11 | 1.04 | 1.97 | 0.59 | 0.503 | 1.62
C=CC[C@]12N=C(c3ccc(OCCCO)cc3)O[C@H]1c1ccccc1N(Cc1ccccc1)C2=O | 1.28 | 1.21 | 1.37 | -0.415 (inactive) | 0.706 | 0.524 | 0.112 | 0.836 | 0.378 | 0.897 | 0.0023 | -2.57 | 0.192 | -0.162 | 0.438 | 0.0032 | -0.0146 | 0.472 | 1.9 | 1.51
C=CCN1C(=O)[C@@]2(O[C@@H](CCO)[C@H]([Si](C)(C)c3ccc(OC)cc3)[C@H]2C)c2cc(NC(=O)c3ccc(OC)cc3)ccc21 | 0.45 | -0.138 | -0.46 | -0.491 (inactive) | 1.09 | 0.587 | 0.424 | 0.722 | 0.532 | 1.32 | -0.747 | -4.9 | 0.629 | -0.178 | 0.678 | -0.199 | 0.0062 | 0.141 | -0.419 | 0.565
C=C(CCCC)C(=O)CC[C@H](OC(=O)c1cccnc1)c1ccccc1OCCO | 0.619 | -0.322 | 0.154 | -0.637 (inactive) | 0.704 | -1.05 | -0.0934 | 0.12 | 0.137 | 1.1 | -0.935 | -2.46 | -0.154 | -0.398 | -0.95 | -0.0758 | -0.102 | -0.136 | -0.0529 | -0.0583
C=C(CCCC)C(=O)CC[C@H](OC(C)=O)c1cccc(OCCO)c1 | 0.707 | -0.409 | -0.193 | 1.01 (inactive) | -0.633 | -0.654 | -0.961 | -0.794 | -0.759 | -0.162 | -0.252 | -1.78 | -0.433 | -0.687 | -0.918 | -0.156 | -0.0709 | -0.036 | 1.31 | -0.653
C=CCC(OC(C)=O)[C@@H]1[C@@H](N(Cc2cccc3ccccc23)C(=O)c2ccc(-c3ccccc3)cc2)c2cc(OCCCO)ccc2N1C(=O)Cc1ccc(OC)cc1 (stereo not given in full) | 0.283 | -0.0675 | 0.0188 | -1.08 (inactive) | 0.168 | 0.0341 | 0.23 | 0.431 | 0.0533 | 0.884 | 0.144 | -1.36 | 0.111 | 0.617 | 0.291 | 0.0479 | 0.149 | -0.0907 | -0.0944 | 0.373
CCCCCCC#C[Si](O[C@H](c1ccccc1)c1cn([C@H](CO)Cc2ccccc2)nn1)(C(C)C)C(C)C | 0.984 | -0.35 | -0.101 | -0.77 (inactive) | 0.629 | 0.166 | -0.525 | -0.25 | -0.15 | -0.33 | 0.205 | -0.462 | -0.154 | -0.27 | 0.105 | -0.096 | 0.298 | -0.443 | 0.8 | -0.218
[N-]=[N+]=Nc1ccccc1C[C@@]1(C(=O)NCCN2CCOCC2)N=C(c2ccc(OCCCO)cc2)O[C@@H]1c1ccccc1 | 1.57 | 0.532 | 0.915 | -0.724 (inactive) | 1.35 | 1.29 | 0.245 | 1.21 | 0.461 | 0.847 | 1.47 | -1.32 | 0.248 | 0.797 | -0.3 | -0.0303 | 0.315 | -0.462 | 0.819 | 0.597

Source: PubChem BioAssay
